In the supplement of paper PMC6411743:
± gives the standard deviation of the averaged measurements. The full data set covers some 6,200 targets. This sample favours those with the largest changes.

Compound: Nc1ncnc2c1ncn2[C@@H]1O[C@H](COP(=O)(O)OP(=O)(O)NP(=O)(O)O)[C@@H](O)[C@H]1O [adenylyl imidodiphosphate]
Assay: NP40-soluble protein abundance relative to vehicle (solubility fold change) (ratio); higher = more soluble protein in presence of AMP-PNP
Summary of the method: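 Jurkat crude lysate prepared with a Dounce homogeniser was treated at eight concentrations spanning 0.1 to 10 mM, 10 min at room temperature then 3 min at 37 °C. Solubilisation with 0.8% NP40 and benzonase and ultracentrifugation preceded TMT labelling of the supernatant for LC-MS/MS. Fold change against the detergent-processed vehicle was determined per replicate from vsn-normalised intensities, across three independent experiments.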

Sequence of UniProt O95251 (O95251 whole entry): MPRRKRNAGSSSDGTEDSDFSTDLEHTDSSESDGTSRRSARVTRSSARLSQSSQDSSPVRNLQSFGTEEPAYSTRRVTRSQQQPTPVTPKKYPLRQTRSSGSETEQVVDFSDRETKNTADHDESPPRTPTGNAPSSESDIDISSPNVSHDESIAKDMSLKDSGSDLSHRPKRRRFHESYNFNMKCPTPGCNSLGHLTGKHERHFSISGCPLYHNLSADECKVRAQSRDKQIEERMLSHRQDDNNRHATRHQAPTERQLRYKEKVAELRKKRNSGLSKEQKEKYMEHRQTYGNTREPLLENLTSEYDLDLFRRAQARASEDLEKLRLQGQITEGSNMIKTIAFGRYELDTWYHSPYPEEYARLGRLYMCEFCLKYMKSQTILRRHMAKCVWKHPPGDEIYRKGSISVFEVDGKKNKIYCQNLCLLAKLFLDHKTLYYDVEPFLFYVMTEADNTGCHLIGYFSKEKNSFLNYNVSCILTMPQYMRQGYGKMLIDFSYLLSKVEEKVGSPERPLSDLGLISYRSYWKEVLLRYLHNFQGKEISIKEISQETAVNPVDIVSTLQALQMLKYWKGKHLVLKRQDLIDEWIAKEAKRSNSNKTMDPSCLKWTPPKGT
Sequence of UniProt O75475 (O75475 whole entry, one chain of several): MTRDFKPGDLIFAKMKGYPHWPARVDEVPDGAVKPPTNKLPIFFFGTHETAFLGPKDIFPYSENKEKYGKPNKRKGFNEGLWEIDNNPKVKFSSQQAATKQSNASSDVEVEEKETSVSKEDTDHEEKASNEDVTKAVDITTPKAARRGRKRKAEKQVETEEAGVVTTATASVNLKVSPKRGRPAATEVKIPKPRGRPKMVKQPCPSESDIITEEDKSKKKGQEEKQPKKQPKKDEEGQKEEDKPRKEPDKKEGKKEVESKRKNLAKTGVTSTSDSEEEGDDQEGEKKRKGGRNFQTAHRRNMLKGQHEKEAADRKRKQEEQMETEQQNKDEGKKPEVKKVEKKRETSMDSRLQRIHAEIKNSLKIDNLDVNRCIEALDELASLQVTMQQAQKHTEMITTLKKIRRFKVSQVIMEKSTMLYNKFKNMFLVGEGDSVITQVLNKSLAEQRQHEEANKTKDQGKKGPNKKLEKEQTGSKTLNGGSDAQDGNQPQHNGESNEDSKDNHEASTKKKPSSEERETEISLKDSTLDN
Sequence of UniProt P62318 (P62318 whole entry): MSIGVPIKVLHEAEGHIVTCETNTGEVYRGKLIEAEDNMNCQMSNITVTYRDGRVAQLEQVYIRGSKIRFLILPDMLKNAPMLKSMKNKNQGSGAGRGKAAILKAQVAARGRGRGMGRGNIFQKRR
Sequence of UniProt P78540 (P78540 whole entry): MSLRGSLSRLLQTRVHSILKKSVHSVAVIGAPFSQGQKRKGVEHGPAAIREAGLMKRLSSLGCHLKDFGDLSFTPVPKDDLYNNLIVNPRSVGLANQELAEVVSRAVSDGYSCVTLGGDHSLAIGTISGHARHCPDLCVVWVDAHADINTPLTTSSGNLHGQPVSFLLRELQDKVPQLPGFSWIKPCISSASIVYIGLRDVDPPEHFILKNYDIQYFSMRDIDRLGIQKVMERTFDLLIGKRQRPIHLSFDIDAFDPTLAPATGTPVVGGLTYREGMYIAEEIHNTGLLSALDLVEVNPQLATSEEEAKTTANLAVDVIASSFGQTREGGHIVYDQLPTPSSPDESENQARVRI
Sequence of UniProt O75822 (O75822 whole entry): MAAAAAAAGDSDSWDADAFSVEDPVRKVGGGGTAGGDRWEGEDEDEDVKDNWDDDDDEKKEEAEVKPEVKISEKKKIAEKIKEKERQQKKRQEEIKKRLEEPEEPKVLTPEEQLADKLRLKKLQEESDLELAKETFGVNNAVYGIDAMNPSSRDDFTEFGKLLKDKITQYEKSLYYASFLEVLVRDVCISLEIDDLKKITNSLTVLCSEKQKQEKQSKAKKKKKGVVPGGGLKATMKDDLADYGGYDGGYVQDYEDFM
Sequence of UniProt O95630 (O95630 whole entry): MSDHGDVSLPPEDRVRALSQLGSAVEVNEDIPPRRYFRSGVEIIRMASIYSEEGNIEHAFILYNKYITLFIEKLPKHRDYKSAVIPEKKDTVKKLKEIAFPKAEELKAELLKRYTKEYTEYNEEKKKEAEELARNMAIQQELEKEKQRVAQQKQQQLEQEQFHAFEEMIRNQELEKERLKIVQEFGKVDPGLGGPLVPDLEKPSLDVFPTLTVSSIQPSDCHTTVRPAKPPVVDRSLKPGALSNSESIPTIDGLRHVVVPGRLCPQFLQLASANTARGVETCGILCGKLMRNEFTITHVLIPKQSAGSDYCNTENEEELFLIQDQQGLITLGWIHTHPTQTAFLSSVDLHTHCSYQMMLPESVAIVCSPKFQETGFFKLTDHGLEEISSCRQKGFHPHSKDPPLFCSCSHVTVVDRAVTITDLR
Sequence of UniProt Q13153 (Q13153 whole entry): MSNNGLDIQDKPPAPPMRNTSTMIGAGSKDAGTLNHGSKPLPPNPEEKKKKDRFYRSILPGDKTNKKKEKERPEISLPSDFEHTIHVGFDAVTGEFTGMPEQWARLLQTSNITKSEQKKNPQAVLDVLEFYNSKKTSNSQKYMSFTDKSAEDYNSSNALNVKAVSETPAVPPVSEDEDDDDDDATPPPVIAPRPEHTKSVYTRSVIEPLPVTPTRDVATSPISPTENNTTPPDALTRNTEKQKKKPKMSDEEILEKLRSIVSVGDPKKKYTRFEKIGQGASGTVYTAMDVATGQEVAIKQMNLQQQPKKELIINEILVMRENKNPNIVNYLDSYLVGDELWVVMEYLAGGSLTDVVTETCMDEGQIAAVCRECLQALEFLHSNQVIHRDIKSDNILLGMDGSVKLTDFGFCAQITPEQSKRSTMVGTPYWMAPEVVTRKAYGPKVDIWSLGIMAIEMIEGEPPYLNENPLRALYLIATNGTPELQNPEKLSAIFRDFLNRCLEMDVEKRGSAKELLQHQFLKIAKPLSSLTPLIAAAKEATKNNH
Sequence of UniProt P31751 (P31751 whole entry): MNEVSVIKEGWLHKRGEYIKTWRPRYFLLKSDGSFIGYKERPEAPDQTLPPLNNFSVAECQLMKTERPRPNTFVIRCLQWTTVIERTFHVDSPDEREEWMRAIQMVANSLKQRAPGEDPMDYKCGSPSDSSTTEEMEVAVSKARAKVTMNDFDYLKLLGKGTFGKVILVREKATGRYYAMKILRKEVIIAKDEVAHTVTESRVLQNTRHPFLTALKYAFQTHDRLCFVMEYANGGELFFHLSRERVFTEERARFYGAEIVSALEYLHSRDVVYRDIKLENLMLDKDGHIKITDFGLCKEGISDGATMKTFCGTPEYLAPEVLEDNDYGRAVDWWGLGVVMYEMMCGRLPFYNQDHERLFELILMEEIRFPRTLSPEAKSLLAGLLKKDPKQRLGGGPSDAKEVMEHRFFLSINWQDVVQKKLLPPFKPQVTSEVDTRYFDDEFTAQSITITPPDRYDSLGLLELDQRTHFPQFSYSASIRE
Sequence of UniProt O95104 (O95104 whole entry): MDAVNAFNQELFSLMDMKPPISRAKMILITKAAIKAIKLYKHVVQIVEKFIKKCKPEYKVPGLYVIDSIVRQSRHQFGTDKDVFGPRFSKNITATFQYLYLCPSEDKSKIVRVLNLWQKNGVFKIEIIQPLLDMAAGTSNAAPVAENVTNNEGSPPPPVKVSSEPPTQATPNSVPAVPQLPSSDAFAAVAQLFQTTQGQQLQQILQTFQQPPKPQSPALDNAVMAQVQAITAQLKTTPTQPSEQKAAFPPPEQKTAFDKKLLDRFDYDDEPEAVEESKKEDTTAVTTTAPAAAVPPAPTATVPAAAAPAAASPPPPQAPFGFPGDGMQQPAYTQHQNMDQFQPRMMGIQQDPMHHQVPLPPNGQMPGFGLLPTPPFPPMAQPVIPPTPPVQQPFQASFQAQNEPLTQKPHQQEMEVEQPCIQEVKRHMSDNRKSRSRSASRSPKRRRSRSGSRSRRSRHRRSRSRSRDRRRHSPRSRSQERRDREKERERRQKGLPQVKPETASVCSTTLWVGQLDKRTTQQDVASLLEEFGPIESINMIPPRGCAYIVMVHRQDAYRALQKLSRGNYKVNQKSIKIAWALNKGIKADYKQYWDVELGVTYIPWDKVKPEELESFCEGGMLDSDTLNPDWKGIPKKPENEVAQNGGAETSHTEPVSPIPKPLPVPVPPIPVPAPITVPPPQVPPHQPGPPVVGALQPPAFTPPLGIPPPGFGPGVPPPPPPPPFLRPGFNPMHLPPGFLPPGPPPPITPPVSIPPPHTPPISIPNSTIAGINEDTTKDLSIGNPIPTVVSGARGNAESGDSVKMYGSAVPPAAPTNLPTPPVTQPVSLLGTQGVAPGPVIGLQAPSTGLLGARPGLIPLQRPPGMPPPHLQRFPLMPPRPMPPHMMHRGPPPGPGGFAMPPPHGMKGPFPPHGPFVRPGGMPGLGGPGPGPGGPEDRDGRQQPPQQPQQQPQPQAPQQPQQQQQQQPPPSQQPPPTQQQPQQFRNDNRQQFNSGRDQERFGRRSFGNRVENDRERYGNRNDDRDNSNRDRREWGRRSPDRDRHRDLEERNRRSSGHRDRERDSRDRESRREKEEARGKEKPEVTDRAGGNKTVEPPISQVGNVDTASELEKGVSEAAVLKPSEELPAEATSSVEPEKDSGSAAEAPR
Sequence of UniProt Q05519 (Q05519 whole entry): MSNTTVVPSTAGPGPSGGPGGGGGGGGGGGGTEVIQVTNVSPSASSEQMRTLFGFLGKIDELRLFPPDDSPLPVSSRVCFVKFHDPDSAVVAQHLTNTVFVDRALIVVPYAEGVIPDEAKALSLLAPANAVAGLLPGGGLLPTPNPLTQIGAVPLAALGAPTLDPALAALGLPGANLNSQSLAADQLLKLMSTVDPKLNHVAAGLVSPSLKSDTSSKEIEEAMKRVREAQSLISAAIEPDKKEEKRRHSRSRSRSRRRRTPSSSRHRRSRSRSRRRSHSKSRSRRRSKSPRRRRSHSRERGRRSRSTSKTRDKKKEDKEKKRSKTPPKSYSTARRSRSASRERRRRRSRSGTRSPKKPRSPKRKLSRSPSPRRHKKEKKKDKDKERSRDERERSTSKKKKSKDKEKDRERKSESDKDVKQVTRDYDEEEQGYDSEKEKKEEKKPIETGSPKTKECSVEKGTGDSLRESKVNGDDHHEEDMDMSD

Target	NP40-soluble protein abundance (concentration: 1mM)	NP40-soluble protein abundance (concentration: 2mM)	NP40-soluble protein abundance (concentration: 4mM)	NP40-soluble protein abundance (concentration: 6mM)	NP40-soluble protein abundance (concentration: 8mM)	NP40-soluble protein abundance (concentration: 10mM)
STAMBP (UniProt O95630)	1.02 ± 0.02	0.993 ± 0.012	0.995 ± 0.03	0.984 ± 0.018	0.964 ± 0.033	0.948 ± 0.06
ITGA2 (UniProt P17301)	0.9944 ± 0.0014	1.02 ± 0.084	0.988 ± 0.024	1.019 ± 0.0071	1.01 ± 0.025	1.04 ± 0.011
COX6B1 (UniProt P14854)	0.864 ± 0.041	0.926 ± 0.032	0.916 ± 0.063	0.86 ± 0.055	0.821 ± 0.016	0.839 ± 0.019
UniProt P98082|P98082-2|P98082-3	1.016 ± 0.0042	1.03 ± 0.042	1.042 ± 0.0097	1.016 ± 0.004	1.017 ± 0.0048	1.035 ± 0.0064
DNAJC3 (UniProt Q13217)	0.978 ± 0.031	0.9648 ± 0.0063	0.973 ± 0.011	1.01 ± 0.014	0.985 ± 0.021	0.999 ± 0.022
ERAL1 (UniProt O75616)	0.7647 ± 0.0038	0.6675 ± 0.0031	0.716 ± 0.036	0.681 ± 0.011	0.674 ± 0.062	0.636 ± 0.04
UniProt P62318|P62318-2	1.07 ± 0.086	1.12 ± 0.12	1.19 ± 0.099	1.22 ± 0.017	1.29 ± 0.09	1.32 ± 0.056
UniProt Q12974|Q12974-4	1.04 ± 0.032	1.022 ± 0.0039	0.956 ± 0.027	0.996 ± 0.025	1.02 ± 0.029	0.988 ± 0.02
HSPA14 (UniProt Q0VDF9)	1.01 ± 0.046	0.998 ± 0.032	1.01 ± 0.034	1.012 ± 0.0091	1.03 ± 0.059	1.02 ± 0.049
UROS (UniProt P10746)	1.04 ± 0.012	1.03 ± 0.015	1 ± 0.045	0.99 ± 0.029	0.975 ± 0.051	0.982 ± 0.075
SH3BGRL (UniProt O75368)	0.939 ± 0.027	0.966 ± 0.028	0.888 ± 0.013	0.937 ± 0.031	0.907 ± 0.015	0.897 ± 0.033
UniProt O95104|O95104-3|O95104-2	1.1 ± 0.033	1.22 ± 0.083	1.26 ± 0.039	1.34 ± 0.14	1.39 ± 0.071	1.46 ± 0.063
P0DN76|Q01081 (UniProt Q01081+P0DN76)	1.04 ± 0.065	1.06 ± 0.083	1.12 ± 0.05	1.29 ± 0.099	1.47 ± 0.18	1.51 ± 0.18
UniProt P20073|P20073-2	0.966 ± 0.053	0.996 ± 0.093	0.989 ± 0.069	0.998 ± 0.086	1.04 ± 0.052	0.995 ± 0.096
UniProt Q06787|Q06787-3|Q06787-5|Q06787-8|Q06787-9|Q06787-7	1.05 ± 0.04	1.11 ± 0.013	1.1 ± 0.02	1.22 ± 0.066	1.24 ± 0.016	1.36 ± 0.02
UniProt O75822|O75822-2	0.876 ± 0.042	0.941 ± 0.07	0.858 ± 0.031	0.949 ± 0.026	0.957 ± 0.029	0.99 ± 0.015
FXR2 (UniProt P51116)	1.07 ± 0.022	1.1 ± 0.023	1.2 ± 0.025	1.24 ± 0.076	1.33 ± 0.051	1.39 ± 0.12
SURF6 (UniProt O75683)	1.05 ± 0.056	1.12 ± 0.092	1.1 ± 0.057	1.17 ± 0.095	1.14 ± 0.12	1.22 ± 0.088
MPP1 (UniProt Q00013)	1.01 ± 0.015	0.964 ± 0.035	1.01 ± 0.028	0.978 ± 0.028	1.01 ± 0.048	0.986 ± 0.034
UniProt O95251|O95251-4	1.11 ± 0.031	1.17 ± 0.06	1.18 ± 0.063	1.2 ± 0.073	1.25 ± 0.077	1.36 ± 0.088

Target	NP40-soluble protein abundance (concentration: 1mM)	NP40-soluble protein abundance (concentration: 2mM)	NP40-soluble protein abundance (concentration: 4mM)	NP40-soluble protein abundance (concentration: 6mM)	NP40-soluble protein abundance (concentration: 8mM)	NP40-soluble protein abundance (concentration: 10mM)
ARG2 (UniProt P78540)	0.983 ± 0.026	1.02 ± 0.033	1.02 ± 0.033	1.01 ± 0.027	0.997 ± 0.019	0.985 ± 0.038
UniProt P25398	0.934 ± 0.016	0.955 ± 0.044	0.869 ± 0.053	0.872 ± 0.033	0.81 ± 0.054	0.847 ± 0.049
DLAT (UniProt P10515)	0.959 ± 0.23	0.904 ± 0.2	0.904 ± 0.31	0.877 ± 0.31	0.899 ± 0.27	0.923 ± 0.31
GRB2 (UniProt P62993)	0.985 ± 0.035	0.943 ± 0.046	0.946 ± 0.023	0.972 ± 0.01	0.944 ± 0.037	0.918 ± 0.024
UniProt P54619|P54619-3|P54619-2	0.993 ± 0.015	0.871 ± 0.092	0.964 ± 0.035	0.943 ± 0.025	1.01 ± 0.02	0.905 ± 0.045
NAA20 (UniProt P61599)	0.999 ± 0.039	0.9558 ± 0.0052	0.991 ± 0.022	0.973 ± 0.01	1.026 ± 0.0096	0.9551 ± 0.001
PAK1 (UniProt Q13153)	0.989 ± 0.035	1.05 ± 0.046	0.989 ± 0.036	0.981 ± 0.013	0.926 ± 0.032	0.975 ± 0.041
NUDT2 (UniProt P50583)	0.9311 ± 0.0079	0.909 ± 0.027	1.56 ± 0.26	1.22 ± 0.17	1.49 ± 0.23	1.14 ± 0.14
IGFBP2 (UniProt P18065)	1.03 ± 0.034	1.03 ± 0.058	1.01 ± 0.067	0.966 ± 0.0077	0.991 ± 0.021	0.957 ± 0.014
UniProt P38159|P38159-2	1.12 ± 0.09	1.34 ± 0.094	1.34 ± 0.037	1.53 ± 0.16	1.58 ± 0.19	1.82 ± 0.16
RPL7 (UniProt P18124)	0.966 ± 0.094	0.953 ± 0.039	0.962 ± 0.07	0.895 ± 0.056	0.902 ± 0.097	0.985 ± 0.024
UniProt Q01085-2	0.997 ± 0.044	0.976 ± 0.057	0.992 ± 0.029	0.957 ± 0.037	0.9409 ± 0.0074	0.952 ± 0.032
UniProt Q13163|Q13163-2|Q13163-3|Q13163-4	0.968 ± 0.026	1.01 ± 0.041	1.02 ± 0.057	0.958 ± 0.049	0.933 ± 0.019	0.941 ± 0.022
UniProt P51608-2|P51608|A0A087WXF0	1.04 ± 0.023	1.06 ± 0.016	1.04 ± 0.046	1.07 ± 0.019	1.07 ± 0.028	1.15 ± 0.042
HMGN2 (UniProt P05204)	1.06 ± 0.04	1.15 ± 0.12	1.09 ± 0.05	1.25 ± 0.081	1.16 ± 0.21	1.54 ± 0.28
UniProt P00167|P00167-2	0.995 ± 0.028	0.984 ± 0.033	0.936 ± 0.036	0.992 ± 0.011	0.948 ± 0.021	0.966 ± 0.012
UniProt P26368|P26368-2	0.986 ± 0.075	1 ± 0.025	1.11 ± 0.069	1.24 ± 0.098	1.41 ± 0.09	1.51 ± 0.12
UniProt Q05519|Q05519-2	1.12 ± 0.031	1.18 ± 0.11	1.21 ± 0.088	1.26 ± 0.049	1.34 ± 0.16	1.51 ± 0.2
ECHS1 (UniProt P30084)	0.9976 ± 0.0068	0.9885 ± 0.006	0.955 ± 0.029	0.994 ± 0.02	0.963 ± 0.017	0.961 ± 0.015
HSD17B4 (UniProt P51659)	1.01 ± 0.034	0.967 ± 0.026	1.04 ± 0.041	1.09 ± 0.058	1.12 ± 0.033	1.1 ± 0.034

Target	NP40-soluble protein abundance (concentration: 1mM)	NP40-soluble protein abundance (concentration: 2mM)	NP40-soluble protein abundance (concentration: 4mM)	NP40-soluble protein abundance (concentration: 6mM)	NP40-soluble protein abundance (concentration: 8mM)	NP40-soluble protein abundance (concentration: 10mM)
UniProt P42285	1.006 ± 0.0056	0.982 ± 0.062	1.07 ± 0.033	1.1 ± 0.036	1.14 ± 0.068	1.13 ± 0.089
UniProt O95782|O95782-2	0.994 ± 0.03	0.953 ± 0.058	1.07 ± 0.046	1.09 ± 0.044	1.13 ± 0.021	1.13 ± 0.056
AKT2 (UniProt P31751)	0.974 ± 0.025	0.95 ± 0.043	0.969 ± 0.034	0.947 ± 0.031	0.969 ± 0.017	0.96 ± 0.044
UniProt O95786|O95786-2	0.996 ± 0.051	0.944 ± 0.035	0.978 ± 0.022	0.942 ± 0.017	0.967 ± 0.021	0.933 ± 0.029
UniProt P10619|P10619-2|X6R5C5|X6R8A1	0.979 ± 0.018	0.987 ± 0.086	0.984 ± 0.044	1.05 ± 0.11	1.06 ± 0.083	1.07 ± 0.13
UniProt Q10589|Q10589-2	1.0272 ± 0.00052	1.04 ± 0.011	1.03 ± 0.025	1.03 ± 0.028	1.05 ± 0.056	1.04 ± 0.048
DBT (UniProt P11182)	0.977 ± 0.14	1.01 ± 0.12	1.01 ± 0.15	0.999 ± 0.2	0.971 ± 0.14	1.03 ± 0.19
UniProt P62857	0.941 ± 0.041	0.993 ± 0.078	0.919 ± 0.069	0.837 ± 0.071	0.74 ± 0.057	0.847 ± 0.092
UniProt P52824|H0YA20	0.978 ± 0.0098	0.979 ± 0.023	0.955 ± 0.028	0.99 ± 0.025	0.96 ± 0.039	0.986 ± 0.03
HIST1H1C (UniProt P16403)	1.02 ± 0.05	1.13 ± 0.042	1.07 ± 0.023	1.17 ± 0.06	1.2 ± 0.095	1.54 ± 0.15
UniProt O94804	1.03 ± 0.017	1.04 ± 0.031	1.01 ± 0.027	0.987 ± 0.029	0.96 ± 0.012	0.991 ± 0.048
USP8 (UniProt P40818)	1.036 ± 0.0058	1.05 ± 0.033	1.048 ± 0.0058	0.997 ± 0.015	0.996 ± 0.042	1.01 ± 0.033
UniProt P23771|P23771-2	0.959 ± 0.029	0.99 ± 0.043	0.9254 ± 0.0013	0.895 ± 0.0095	0.908 ± 0.012	0.908 ± 0.022
CSTF1 (UniProt Q05048)	0.9781 ± 0.0088	0.931 ± 0.075	1 ± 0.015	1 ± 0.015	1.069 ± 0.0036	1.02 ± 0.046
UniProt O75475|V9GYT7	1.08 ± 0.028	1.21 ± 0.042	1.24 ± 0.056	1.34 ± 0.057	1.34 ± 0.024	1.37 ± 0.023
GLRX3 (UniProt O76003)	1.04 ± 0.026	1.02 ± 0.011	0.99 ± 0.027	0.9932 ± 0.0036	0.989 ± 0.031	0.976 ± 0.055
RPS3A (UniProt P61247)	0.96 ± 0.052	0.931 ± 0.044	0.918 ± 0.11	0.895 ± 0.081	0.83 ± 0.057	0.947 ± 0.11
FBL (UniProt P22087)	1.02 ± 0.046	1.027 ± 0.003	1.1 ± 0.051	1.22 ± 0.092	1.37 ± 0.12	1.48 ± 0.25
UniProt P17812	0.932 ± 0.03	0.873 ± 0.06	0.91 ± 0.033	0.96 ± 0.077	0.97 ± 0.04	0.924 ± 0.044
MYL6B (UniProt P14649)	1.02 ± 0.042	1.1 ± 0.053	1.01 ± 0.034	0.987 ± 0.051	0.925 ± 0.041	0.962 ± 0.019
